{"source": "the supplement of paper PMC4894684", "note": "Where a name gives a salt, the structure may show the parent alone. ± gives the standard deviation of the averaged measurements.", "data": [{"tested_on": "Toxoplasma gondii RH (in HFF)", "experiment": "parasite growth relative to the screen mean (all compounds = 100%); higher = less inhibition of parasite growth", "conditions": "5 µM; 72 h; oxygen 21 %", "how_it_was_run": "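Library compounds (10 mM DMSO stocks) were pin-transferred to 5 µM final onto confluent human foreskin fibroblasts in 96-well plates, then infected within 2 h with RH β-Gal–GFP Toxoplasma (MOI 1:5) and grown 72 h at 21% O2. Parasite number came from a CPRG β-Gal assay against in-plate standard curves. Growth is expressed relative to the screen mean (all compounds = 100%), averaged over two screens. Uninfected host-cell viability was checked by CellTiter-Blue.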", "units": {"parasite growth": "%"}, "values": [{"smiles": "Fc1ccc(C(OCCN2CCN(C/C=C/c3ccccc3)CC2)c2ccc(F)cc2)cc1", "parasite growth": "32.9 ± 3.4"}, {"smiles": "Cc1[nH]c2ccc(Cl)cc2c1C1=CCNCC1", "parasite growth": "129 ± 8.1"}, {"smiles": "CCN1C[C@]2(COC(=O)c3ccccc3N3C(=O)C[C@H](C)C3=O)CC[C@H](OC)[C@@]34[C@@H]5C[C@H]6[C@H](OC)[C@@H]5[C@](O)(C[C@@H]6OC)[C@](O)([C@@H](OC)[C@H]23)[C@@H]14", "note": "[Methyllycaconitine citrate]", "parasite growth": "83.1 ± 5.7"}, {"smiles": "C(=C\\c1ccccc1)/CN1CCN(CCOC(c2ccccc2)c2ccccc2)CC1", "parasite growth": "16.2 ± 8.1"}, {"smiles": "CC(=O)NCCc1c[nH]c2ccccc12", "note": "[N-Acetyltryptamine]", "parasite growth": "146 ± 7.5"}, {"smiles": "CC1=NN=C(c2ccc(N)cc2)c2cc3c(cc2C1)OCO3", "parasite growth": "47.2 ± 4.7"}, {"smiles": "C[C@@H]1O[C@@H](O[C@H]2C[C@@H](O)[C@]3(CO)[C@H]4[C@H](O)C[C@]5(C)[C@@H](C6=CC(=O)OC6)CC[C@]5(O)[C@@H]4CC[C@]3(O)C2)[C@H](O)[C@H](O)[C@H]1O", "note": "[Ouabain]", "parasite growth": "52.8 ± 8.2"}, {"smiles": "COc1ccc(C[C@H]2NC[C@H](O)[C@H]2OC(C)=O)cc1", "note": "[Anisomycin]", "parasite growth": "< 0"}, {"smiles": "CN(C)c1ccc(/C=C2\\CCCN=C2c2cccnc2)cc1", "note": "[DMAB-anabaseine dihydrochloride]", "parasite growth": "97.4 ± 15"}, {"smiles": "CN1CCc2cc3c(cc2C1C1OC(=O)c2c1ccc1c2OCO1)OCO3", "note": "(single isomer, unassigned; (+)) [(+)-Bicuculline]", "parasite growth": "141 ± 54"}, {"smiles": "NC(N)=Nc1ccc2[nH]c3c(c2c1)C[C@@]1(O)[C@H]2Cc4ccc(O)c5c4[C@@]1(CCN2CC1CC1)[C@H]3O5", "note": "[GNTI dihydrochloride]", "parasite growth": "124 ± 2.5"}, {"smiles": "O=c1[nH]c2ccccc2n1CCCN1CCC(n2c(=O)[nH]c3cc(Cl)ccc32)CC1", "note": "[Domperidone]", "parasite growth": "129 ± 11"}, {"smiles": "CC(CN)CC(=O)O", "note": "(stereo not drawn) [3-Methyl-GABA]", "parasite growth": "119 ± 4.7"}, {"smiles": "Cc1ncsc1CCCl", "note": "[Chlormethiazole hydrochloride]", "parasite growth": "60 ± 21"}, {"smiles": "CN1[C@@H]2CC[C@H]1C[C@@H](OC(c1ccc(F)cc1)c1ccc(F)cc1)C2", "note": "[3α-Bis-(4-fluorophenyl) methoxytropane hydrochloride]", "parasite growth": "40.3 ± 22"}, {"smiles": "CN1CCC(c2c[nH]c3ccc(O)cc23)CC1", "parasite growth": "177 ± 16"}, {"smiles": "Cc1onc(O)c1CC(N)C(=O)O", "note": "(racemic)", "parasite growth": "107 ± 41"}, {"smiles": "O=C(CCCN1CCC2(CC1)C(=O)NCN2c1ccccc1)c1ccc(F)cc1", "note": "[Spiperone hydrochloride]", "parasite growth": "99.8 ± 36"}, {"smiles": "Cc1cc(SCc2sc(-c3ccc(C(F)(F)F)c(F)c3)nc2C)ccc1OCC(=O)O", "parasite growth": "79.2 ± 4.8"}, {"smiles": "NC(=S)N/N=C/c1coc2ccccc2c1=O.[Cl][Cu][Cl]", "parasite growth": "37.1 ± 24"}, {"smiles": "CC[C@@H](CO)NC(=O)[C@@H]1C=C2c3cccc4[nH]cc(c34)C[C@H]2N(C)C1", "note": "[Methylergometrine maleate]", "parasite growth": "177 ± 41"}, {"smiles": "O=C1NC(=O)c2c1c1c3ccccc3[nH]c1c1[nH]c3ccccc3c21", "note": "[Arcyriaflavin A]", "parasite growth": "21.1 ± 14"}, {"smiles": "C=CCN1CC[C@]23c4c5ccc(O)c4O[C@H]2C(=O)CC[C@@]3(O)[C@H]1C5", "note": "[Naloxone hydrochloride]", "parasite growth": "143 ± 14"}, {"smiles": "CN(C(=O)Cc1ccc(Cl)c(Cl)c1)[C@H](CN1CCCC1)c1ccccc1", "note": "[ICI-199,441 hydrochloride]", "parasite growth": "49.6 ± 10"}, {"smiles": "CN1[C@@H]2CC[C@H]1CC(OC(=O)N1Cc3ccccc3NC1=O)C2", "note": "(stereo partly drawn) [DAU 5884 hydrochloride]", "parasite growth": "97.7 ± 16"}, {"smiles": "N[C@@H]1C[C@H]1c1ccccc1", "note": "[Tranylcypromine hydrochloride]", "parasite growth": "130 ± 22"}, {"smiles": "Oc1ccc2c3c1O[C@H]1c4oc5ccccc5c4C[C@@]4(O)[C@@H](C2)N(CC2CC2)CC[C@]314", "note": "[Naltriben mesylate]", "parasite growth": "127 ± 55"}, {"smiles": "CC(C)C[C@H]1C(=O)N2CCC[C@H]2[C@]2(O)O[C@](NC(=O)[C@@H]3C=C4c5cccc6[nH]c(Br)c(c56)C[C@H]4N(C)C3)(C(C)C)C(=O)N12", "note": "[Bromocriptine mesylate]", "parasite growth": "13.6 ± 8.4"}, {"smiles": "FC(F)(F)c1cccc(C2=CCN(CCc3ccc4ccccc4c3)CC2)c1", "note": "[Xaliproden hydrochloride]", "parasite growth": "159.2 ± 1.1"}, {"smiles": "C=C(C)[C@H]1CN[C@H](C(=O)O)[C@H]1CC(=O)O", "note": "[Kainic acid]", "parasite growth": "58.7 ± 12"}, {"smiles": "O=C(N[C@H]1CN2CCC1CC2)c1ccc(Cl)cc1", "parasite growth": "146 ± 25"}, {"smiles": "CCCN(CCC)C1CCc2cccc(O)c2C1", "note": "(stereo not drawn) [8-Hydroxy-DPAT hydrobromide]", "parasite growth": "121 ± 11"}, {"smiles": "COc1ccc2[nH]cc(C3=CCNCC3)c2c1", "parasite growth": "105 ± 28"}]}]}
